Laboratory results taken from publication PMC4552634, “A New Set of Chemical Starting Points with Plasmodium falciparum Transmission-Blocking Potential for Antimalarial Drug Discovery” (PLoS ONE, 2015).
Read-outs that look alike come from different tables or passages of the source. Screen size: about 13,000 compounds; about 3,200 (25%) showed an effect of 50% or more. This is one part of the list.

Test system: P. falciparum stage V gametocytes
Design: BacTiter-Glo ATP luminescence viability of purified stage V gametocytes in 384-well plates, per cent inhibition versus DMSO
Conditions: 48 h, 5 µM, inhibitor

| SMILES | % Inhibition | % Inhibition (% Inhibition) |
| --- | --- | --- |
| CCCCN1CCN(c2cc(NS(=O)(=O)c3cccc(C(=O)Nc4ccc(C(F)(F)F)cc4)c3)ccc2OC)CC1 [TCMDC-141779] | -16.75% | – |
| COC(=O)c1cc(OC2CCOC2=O)cc2c1OC(C)(C)O2 (stereo not drawn) [TCMDC-131234] | 42.88% | – |
| c1ccc2nc(NCCCCCCCCNc3ccc4ccccc4n3)ccc2c1 [TCMDC-137745] | 26.97% | – |
| O=C(Nc1ccc(-c2nc3ccccc3[nH]2)cc1)c1cccc([N+](=O)[O-])c1 [TCMDC-123637] | -11.52% | – |
| Cc1ccccc1C1CCN(C2CCC(NC(=O)/C=C/c3cccc(Cl)c3Cl)CC2)CC1 (stereo not drawn) [TCMDC-133519] | -94.66% | – |
| CN(C)CCOc1cc(NC(=O)Nc2ccc3c(c2)CCCC3=O)ccc1I [TCMDC-139187] | -8.397% | – |
| CCCCCN=C(N)N/N=C/c1c[nH]c2ccc(OC)cc12 [TCMDC-125887] | 106.4% | – |
| CC(C)CN(C)c1ncnc2c1nc(-c1cncc(C#N)c1)n2CCNCc1ccccc1 [TCMDC-136555] | 12.57% | – |
| CC(C(=O)Nc1ccc(Br)cc1Br)N1CCN(C(=O)c2ccco2)CC1 (stereo not drawn) [TCMDC-124879] | -7.948% | – |
| CCCC(C)NC(=O)[C@H](CC1CCCCC1)NC(=O)c1ccc(O)c(-c2ccc(OC)cc2)c1 (stereo partly drawn) [TCMDC-140801] | 27.46% | – |
| O=C(Cc1ccc([N+](=O)[O-])cc1)N1CCc2cc3nccc(N4CCN5CCC[C@@H]5C4)c3cc21 [TCMDC-140039] | -19.96% | – |
| CCOC(=O)c1ccc(NC(=O)Nc2ccc(-c3ccc(-c4nc5cccc(C)c5[nH]4)s3)cc2)cc1 [TCMDC-133259] | -10.61% | – |
| CNCc1ccc2nc(-c3coc(Cc4cc(Cl)ccc4OCC(C)C)n3)[nH]c2c1 [TCMDC-136808] | 13.07% | – |
| CCN1CCN(c2cc(C)c3cc(NC(=O)c4cccc(Cl)c4)ccc3n2)CC1 [TCMDC-125580] | 30.18% | – |
| Cc1cccc(OC2CCN(c3ncc(C(=O)NCCCN4CCCC4=O)cc3Cl)CC2)c1 [TCMDC-134057] | 81.53% | – |
| Cc1cccc2sc(N(CCCn3ccnc3)C(=O)C=Cc3cccs3)nc12 [TCMDC-124929] | 30.83% | – |
| CC(NC(=O)NC1CCC(CCN2CCCc3ccccc32)CC1)c1cccc2ccccc12 (stereo not drawn) [TCMDC-136176] | 92.78% | – |
| CCc1[nH]nc(C(=O)Nc2cccc(N3CCCC3)c2)c1C [TCMDC-124845] | -34.24% | – |
| CN(C)Cc1cccc(-c2ccc3ccnc(N)c3c2)c1 [TCMDC-136795] | 100.3% | – |
| Fc1ccc2nc(-c3cccc(-c4ccc(CNCc5ccccc5)cc4)c3)[nH]c2c1 [TCMDC-132702] | -56.98% | – |
| COC(=O)c1ccc(CC(C)NCC(O)c2ccc(F)c(Cl)c2)cc1 (stereo not drawn) [TCMDC-131517] | 4.686% | – |
| CC(Cc1ccc(CN(CC(N)=O)Cc2ccc(CC(C)NCCc3cccc(Cl)c3)cc2)cc1)NCCc1cccc(Cl)c1 (stereo not drawn) [TCMDC-139804] | 113.4% | – |
| CCCCCc1cc(O)c2c(c1)OC(C)(C)CC2C1=CCN(Cc2cccnc2)CC1 (stereo not drawn) [TCMDC-131417] | -23.46% | – |
| CCc1cc2c3c(N)nc(N)nc3ccc2n1CC [TCMDC-137851] | 94.91% | – |
| COc1cccc(C23N=C(Nc4nc5ccccc5[nH]4)NC2(c2cccc(OC)c2)NC(Nc2nc4ccccc4[nH]2)=N3)c1 (stereo not drawn) [TCMDC-139087] | 19.76% | – |
| O=C(Nc1ccc(C(=O)OCC2CCCN3CCCCC23)cc1)c1ccc(Cl)c(Cl)c1 (stereo not drawn) [TCMDC-124027] | 3.603% | – |

| SMILES | % Inhibition | % Inhibition (% Inhibition) |
| --- | --- | --- |
| COc1cc2ccccc2c(CNCCCCCCNCc2c(OC)c(OC)cc3ccccc23)c1OC [TCMDC-137795] | 103.3% | – |
| Nc1cccc(CNCc2cccc(-c3cccc(-c4nc5ccccc5[nH]4)c3)c2)c1 [TCMDC-132942] | -10.95% | – |
| CNC(=O)c1cc(S(=O)(=O)Nc2ccc(OC)cc2)cs1 [TCMDC-124815] | 61.29% | – |
| CS(=O)(=O)c1ccc(CCNCc2ccc(-c3ccc(CN(C(=O)c4ccc(Cl)nc4)C4CCN(Cc5ccccc5)CC4)cc3)nc2)cc1 [TCMDC-141519] | 96.79% | – |
| CCc1ccc(CN2CCC(CNC(=O)c3cc(-c4ccccc4Cl)cs3)C2)cc1 (stereo not drawn) [TCMDC-134433] | 74.35% | – |
| O=C(CCc1ccc(Cl)cc1Cl)NC1CCC(CN2CCC(c3c[nH]c4ccccc34)CC2)CC1 (stereo not drawn) [TCMDC-140262] | – | -48.76% |
| NS(=O)(=O)c1cccc(Nc2nccc(-c3cnn4ncccc34)n2)c1 [TCMDC-138919] | -22.3% | – |
| O=C(CCc1ccc(Cl)cc1Cl)NC1CCC(CN2CCC(c3c[nH]c4ccccc34)CC2)CC1 (stereo not drawn) [TCMDC-140296] | – | -15.31% |
| CCC(CO)NCC(O)Cn1c2ccc(Cl)cc2c2cc(Cl)ccc21 (stereo not drawn) [TCMDC-125711] | 55% | – |
| COc1ccc(C(=O)CCC(=O)N(Cc2ccc(-c3ccc(CNCCc4ccccc4)cn3)cc2)C(C)CN(C)C)cc1F (stereo not drawn) [TCMDC-141554] | 109.3% | – |
| Cc1cc(N2CCN(CC3CCCCC3)CC2)nc(Nc2ccc(Br)cc2)n1 [TCMDC-137021] | -43.3% | – |
| COc1ccc(NC(=O)/C=C/c2ccccc2Cl)cc1OCCN1CCC(O)(c2ccc(Cl)c(C(F)(F)F)c2)CC1 [TCMDC-140918] | -10.77% | – |
| CCN(CC)CCCNc1nccc(N2CCc3ncnc(Nc4ccc(OCc5cccc(F)c5)c(Cl)c4)c3C2)n1 [TCMDC-135406] | 102.3% | – |
| CCOCCCn1c(=N)c(C(=O)NC(C)c2ccccc2)cc2c(=O)n3cccc(C)c3nc21 (stereo not drawn) [TCMDC-124348] | 9.74% | – |
| CCN(CC)CCNC(=O)c1ccc(NC(=O)c2cc(-c3ccncc3)nc3ccccc23)cc1 [TCMDC-124495] | 0.6549% | – |
| CCCCCN1CCCC1CNS(=O)(=O)c1ccc(C(=O)Nc2ccc(C(F)(F)F)cc2)cc1 (stereo not drawn) [TCMDC-133682] | -15.48% | – |
| Cc1cccc2nc(-c3ccc(-c4ccc(CNCc5cccc(N)c5)cc4)s3)[nH]c12.O=C(O)C(F)(F)F [TCMDC-132932] | -65.22% | – |
| CC(CN(C)C)C(=O)Nc1ccc(-c2csc(-c3nc4ccccc4[nH]3)c2)cc1 (stereo not drawn) [TCMDC-132390] | 44.44% | – |
| COC(=O)c1ccc2[nH]cc(C3CCN(CCC4CCN(C(=O)/C=C/c5ccc(Cl)c(Cl)c5)CC4)CC3)c2c1 [TCMDC-139787] | 19.69% | – |
| COc1ccc(NC(=O)CSc2nc(-c3ccccc3Cl)ns2)cc1 [TCMDC-123543] | 61.96% | – |
| CC1(C)N=C(N)N=C(N)N1c1ccccc1 [TCMDC-123984] | -31.19% | – |
| CCCCCc1cnc2nc(N)nc(N)c2c1C [TCMDC-137717] | 7.113% | – |
| CCCCCCCCCC(=O)NCC1CC(Br)=NO1 (stereo not drawn) [TCMDC-137735] | 4.616% | – |
| COc1ccc(CN2CCC(NCc3cccc(-n4ccnc4)c3)CC2)cc1 [TCMDC-141651] | 14.29% | – |
| Clc1ccc(-c2nc3ccc(-c4ccc5nc(-c6ccc(Cl)cc6)[nH]c5c4)cc3[nH]2)cc1 [TCMDC-123460] | 1.652% | – |
